The list is not random: actives were taken first. Their share in the collection is about 5.7%.
hcDAF12 agonist – H. contortus DAF-12 activation, primary screen. HEK293 hcDAF-12 lit1-tk-luc reporter, luminescence; 0% DMSO, 100% Δ7-dafachronic acid. activation, % at 6.8 µM. 370,000 compounds, 1.4% hits. AID 652067;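 active = activation above the mean of all tested compounds plus 3 SD, cut at about 5.5% in these data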
AHR activator – activators of human aryl hydrocarbon receptor; AHR-responsive luciferase reporter cells, luminescence; P35869; activation, % at 5 µM; 320,000 compounds, 2.5% hits; in the data active = activation above about 47%
ssDAF12 agonist – activates DAF-12 receptor from parasite S. stercoralis; HEK293 ssDAF-12/GRIP1 lit1-tk-luc reporter, luminescence; % of 3 µM dafachronic acid response; activation, % at 6.8 µM; 370,000 compounds, 1% hits;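 active = activation above the mean over all tested compounds plus 3 SD, cut at about 0.9% in these data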
DAX1 inh-1 – NR0B1 (DAX1) inhibition; P51843; HEK293 Gal4-DAX1 luciferase reporter, luminescence; inhibition, % at 6.75 µM; 340,000 compounds, 0.99% hits; AID 504766;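 active = inhibition above the mean over all tested compounds plus 3 SD, cut at about 4.2% in these data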;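 note: inhibition shows as a rise in luminescence from relieved DAX1 repression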
Target sequence (P51843 207-470 limits assumed): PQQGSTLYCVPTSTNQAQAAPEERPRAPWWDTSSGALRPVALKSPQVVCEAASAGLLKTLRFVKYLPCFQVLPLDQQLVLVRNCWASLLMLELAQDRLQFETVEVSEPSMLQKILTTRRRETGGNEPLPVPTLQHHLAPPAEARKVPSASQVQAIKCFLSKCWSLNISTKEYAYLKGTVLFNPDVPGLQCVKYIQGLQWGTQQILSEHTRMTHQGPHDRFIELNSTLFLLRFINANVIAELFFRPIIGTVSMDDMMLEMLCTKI
hgDAF12 agonist – agonists of H. glycines DAF-12 nuclear receptor; AID 687014; activation, % at 6.8 µM; HEK293 GAL4-hgDAF12 UAS-luciferase reporter, agonist luminescence; normalized to butyrate control; 370,000 compounds, 1.8% hits;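 active = activation above a cutoff set at the mean of all screened compounds plus 3 SD, cut at about 10% in these data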
DAX1 inh-2 – blocks DAX1 repression of SF-1 activated StAR promoter | inhibition, % at 6.8 µM | 370,000 compounds, 1.1% hits | HEK293T StAR-luciferase reporter, SF-1/DAX-1 repression relief;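 active = inhibition above the mean over all tested compounds plus 3 SD, cut at about 3.6% in these data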;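 note: higher inhibition means more luminescence from relief of DAX-1 repression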
A number is an active result.

For COc1cccc(/C(N)=N/OC(=O)Cc2ccccc2[N+](=O)[O-])c1 the results were hcDAF12 agonist inactive, AHR activator 60, ssDAF12 agonist inactive, DAX1 inh-1 4.7, hgDAF12 agonist inactive and DAX1 inh-2 inactive.
COC(=O)CNC(=O)c1cc(OC)cc(OC)c1 was read as hcDAF12 agonist inactive, AHR activator inactive, ssDAF12 agonist inactive, DAX1 inh-1 inactive, hgDAF12 agonist inactive and DAX1 inh-2 3.8.
Screening Cc1ccc(NC(=O)N2CC(C)OC(C)C2)cc1[N+](=O)[O-] (stereo not drawn) returned hcDAF12 agonist inactive, ssDAF12 agonist inactive, hgDAF12 agonist inactive and DAX1 inh-2 inactive.
Cc1ccccc1NC(=S)NCCc1c[nH]c2ccccc12 was read as hcDAF12 agonist 6.0, AHR activator inactive, ssDAF12 agonist inactive, DAX1 inh-1 inactive, hgDAF12 agonist inactive and DAX1 inh-2 inactive.
Cc1ccc2c(c1)/C(=C/c1ccc(F)cc1)C(=O)N2 was read as hcDAF12 agonist inactive, AHR activator inactive, ssDAF12 agonist inactive, DAX1 inh-1 inactive, hgDAF12 agonist inactive and DAX1 inh-2 inactive.
CC(C)NC(=S)N/N=C1\CCCCC1C1CCCCC1 (stereo not drawn) was read as hcDAF12 agonist inactive, AHR activator inactive, ssDAF12 agonist inactive, DAX1 inh-1 inactive, hgDAF12 agonist inactive and DAX1 inh-2 inactive.
Screening COC(=O)c1ccc(C)c(NC(=O)CN(c2cc(OC)ccc2OC)S(C)(=O)=O)c1 returned hcDAF12 agonist inactive, AHR activator inactive, ssDAF12 agonist inactive, DAX1 inh-1 inactive, hgDAF12 agonist inactive and DAX1 inh-2 4.2.
For Cc1cccc(OCCC(=O)OCC(=O)Nc2c(C)nn(-c3ccccc3)c2C)c1 the results were hcDAF12 agonist inactive, AHR activator inactive, ssDAF12 agonist inactive, DAX1 inh-1 inactive, hgDAF12 agonist inactive and DAX1 inh-2 inactive.
`Clc1ccc(-c2nnc(-c3cccnc3)o2)cc1` gave hcDAF12 agonist inactive, AHR activator inactive, ssDAF12 agonist inactive, DAX1 inh-1 inactive, hgDAF12 agonist inactive and DAX1 inh-2 inactive.
Screening CN(C)c1ccc(/C=C2\SC(N3CCCCC3)=NC2=O)cc1 returned hcDAF12 agonist inactive, AHR activator inactive, ssDAF12 agonist inactive, DAX1 inh-1 4.6, hgDAF12 agonist inactive and DAX1 inh-2 inactive.
Screening COc1ccc(N(CC(=O)NCc2ccc(Cl)cc2)S(=O)(=O)c2ccccc2[N+](=O)[O-])c(OC)c1 returned hcDAF12 agonist inactive, AHR activator inactive, ssDAF12 agonist inactive, DAX1 inh-1 inactive, hgDAF12 agonist inactive and DAX1 inh-2 inactive.
Screening COc1ccccc1C(=O)NCC(=O)Nc1ccc2c(c1)CCC2 returned hcDAF12 agonist inactive, AHR activator 70, ssDAF12 agonist inactive, DAX1 inh-1 inactive, hgDAF12 agonist inactive and DAX1 inh-2 inactive.
Screening O=C(Nc1ccc(Cl)c(Cl)c1)c1cccnc1 returned hcDAF12 agonist inactive, AHR activator 71, ssDAF12 agonist inactive, DAX1 inh-1 6.3, hgDAF12 agonist inactive and DAX1 inh-2 inactive.
CC1CC(C)CN(S(=O)(=O)N2CCCC(C(=O)NCCc3ccccc3)C2)C1 (stereo not drawn) was read as hcDAF12 agonist inactive, AHR activator inactive, ssDAF12 agonist inactive, DAX1 inh-1 inactive, hgDAF12 agonist inactive and DAX1 inh-2 inactive.
Screening COCCCn1[nH]c2c3c(ccc2c1=O)C(=O)c1ccccc1C3=O returned hcDAF12 agonist inactive, AHR activator 52, ssDAF12 agonist inactive, DAX1 inh-1 inactive, hgDAF12 agonist inactive and DAX1 inh-2 inactive.
For Nc1c(Cl)cc(-c2csc(N3CCCC3c3nc4cc(Cl)c(Cl)cc4n3CCCO)n2)cc1Cl (stereo not drawn) the results were hcDAF12 agonist inactive, AHR activator inactive, ssDAF12 agonist inactive, DAX1 inh-1 inactive, hgDAF12 agonist inactive and DAX1 inh-2 inactive.
`Cc1ccc2cc(C#N)c(SCC(=O)NCC3CCCO3)nc2c1` (stereo not drawn) gave hcDAF12 agonist inactive, AHR activator inactive, ssDAF12 agonist inactive, DAX1 inh-1 inactive, hgDAF12 agonist inactive and DAX1 inh-2 inactive.
Screening CNC(=S)N/N=C/c1ccccc1Cl returned hcDAF12 agonist inactive, AHR activator 60, ssDAF12 agonist inactive, DAX1 inh-1 inactive, hgDAF12 agonist inactive and DAX1 inh-2 inactive.
`Cc1cc(N2CCN(C(=O)OC(C)(C)C)C[C@H]2C)ccc1Br` gave hcDAF12 agonist inactive, ssDAF12 agonist inactive, hgDAF12 agonist inactive and DAX1 inh-2 inactive.
Cc1ccc(/C=C(\C#N)c2nc3ccccc3[nH]2)s1 was read as hcDAF12 agonist inactive, AHR activator 93, ssDAF12 agonist inactive, DAX1 inh-1 inactive, hgDAF12 agonist inactive and DAX1 inh-2 inactive.
`Cc1ccc2nc(-c3cccc(Br)c3)c(Cc3cccc(Cl)c3)n2c1` gave hcDAF12 agonist inactive, ssDAF12 agonist inactive, hgDAF12 agonist inactive and DAX1 inh-2 7.3.
Screening CN1CCN(Cc2coc3c(Cl)cc(Cl)cc3c2=O)CC1 returned hcDAF12 agonist inactive, AHR activator inactive, ssDAF12 agonist 1.3, DAX1 inh-1 inactive, hgDAF12 agonist inactive and DAX1 inh-2 inactive.
`COc1ccc(C)cc1Nc1nc(N)c2cc(OC)c(OC)cc2n1` gave AHR activator 62 and DAX1 inh-1 inactive.
For O=C(Nc1ccccc1)c1cc(S(=O)(=O)NCc2ccncc2)ccc1Cl the results were hcDAF12 agonist inactive, AHR activator inactive, ssDAF12 agonist inactive, DAX1 inh-1 inactive, hgDAF12 agonist inactive and DAX1 inh-2 inactive.
`Cc1ccc(NC(=O)c2cc3ccccc3o2)cc1S(=O)(=O)N(C)C` gave hcDAF12 agonist inactive, ssDAF12 agonist inactive, DAX1 inh-1 inactive, hgDAF12 agonist 11 and DAX1 inh-2 inactive.
For O=C(Nc1cc(Cl)ccc1-n1cncn1)c1ccc([N+](=O)[O-])s1 the results were AHR activator 68 and DAX1 inh-1 inactive.
Screening Cc1noc(C(=O)Nc2cccc(Cl)c2)c1Cl returned hcDAF12 agonist inactive, ssDAF12 agonist inactive, DAX1 inh-1 inactive, hgDAF12 agonist inactive and DAX1 inh-2 inactive.
`C/C(=N/NC(=O)c1ccccn1)c1ccc(O)cc1` gave hcDAF12 agonist inactive, AHR activator inactive, ssDAF12 agonist inactive, DAX1 inh-1 4.6, hgDAF12 agonist 13 and DAX1 inh-2 5.1.
NC(=O)COc1ccccc1 was read as hcDAF12 agonist inactive, AHR activator inactive, ssDAF12 agonist 1.2, DAX1 inh-1 inactive, hgDAF12 agonist inactive and DAX1 inh-2 inactive.
Screening COc1ccccc1NC(=O)N(C)C[C@H]1OCc2cn(nn2)CCCC(=O)N([C@H](C)CO)C[C@@H]1C returned hcDAF12 agonist inactive, ssDAF12 agonist inactive, hgDAF12 agonist inactive and DAX1 inh-2 inactive.
Screening CC(C)(C)n1[nH]c2c3c(ccc2c1=O)C(=O)c1ccccc1C3=O returned hcDAF12 agonist inactive, AHR activator 50, ssDAF12 agonist inactive, DAX1 inh-1 inactive, hgDAF12 agonist inactive and DAX1 inh-2 inactive.

Screening results: PubChem, The Scripps Research Institute Molecular Screening Center
